# Measurements from PubChem BioAssay (EPA / NIEHS).
# The source made the active and inactive calls. Rule for the calls: active = hit-call score of the fitted dose curve at least 0.9, where 1 is the maximum; inactive = score below 0.9.
# How the values were obtained:
# [1] = APR_HepG2_CellLoss_72hr: Apredica 72-hour HepG2 Assay for Cell Loss (AID 2282915); settings: high-content imaging
# In short: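 HepG2 cells exposed 72 h to compound at 0.39–200 uM (10 concentrations, duplicate) in 0.5% DMSO. Fixed with 3.7% formaldehyde and Hoechst 33342-stained. Imaged at 20x; nuclear count gives cell number, fitted bidirectionally versus DMSO.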
# [2] = APR_HepG2_P-H2AX_72hr: Apredica 72-hour HepG2 Assay for H2AX Phosphorylation (AID 2282916); settings: imaging, actives raise or lower the signal;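 note: phospho-histone H2A.x immunostain intensity per cell marking DNA damage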
# In short: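 Human hepatoma HepG2 cells are dosed across ten concentrations (0.39 to 200 uM, 0.5% v/v DMSO) and incubated 72 hr. Phospho-histone H2A.x is then detected by antibody staining alongside c-Jun and Hoechst, and quantified by automated fluorescence imaging.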
# [3] = APR_HepG2_MitoMembPot_72hr: Apredica 72-hour HepG2 Assay for Mitochondrial Membrane Potential (AID 2282917); settings: imaging, actives raise or lower the signal
# In short: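 HepG2 cells dosed 72 hr with compound at 0.39–200 uM in duplicate, 0.5% v/v DMSO final. Mitochondria stained with 250 nM MitoTracker Red CMXRos for 30 min before formaldehyde fixation, imaged by high-content fluorescence; bidirectional fit versus DMSO.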
# [4] = APR_HepG2_MitoticArrest_72hr: Apredica 72-hour HepG2 Assay for Mitotic Arrest (AID 2282918); settings: high-content imaging, actives raise or lower the signal
# In short: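 HepG2 cells treated 72 h at 0.39–200 uM, 0.5% DMSO final; formaldehyde-fixed, stained with Hoechst 33342 and phospho-histone H3 antibody, imaged by high-content fluorescence; bidirectional fit versus DMSO.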
# [5] = APR_HepG2_MicrotubuleCSK_72hr: Apredica 72-hour HepG2 Assay for Microtubule CSK Stabilty (AID 2282919); settings: HepG2 microtubule cytoskeleton, high-content imaging, actives raise or lower the signal
# In short: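 HepG2, 72 hr cmpd exposure, 0.39–200 uM (10 pts, duplicate), 0.5% DMSO. 3.7% formaldehyde fix, 0.5% Triton perm, anti-alpha-tubulin/Cy5 plus Hoechst. HCS fluorescence intensity; bidirectional fit vs DMSO baseline; taxol as positive control.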
# [6] = APR_HepG2_P-H2AX_24hr: Apredica 24-hour HepG2 Assay for H2AX Phosphorylation (AID 2282920); settings: high-content imaging, actives raise or lower the signal
# In short: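 HepG2 cells dosed 24 h at 0.39–200 uM (10 points, duplicate, 0.5% DMSO final). Formaldehyde-fixed and permeabilized, then immunostained for phospho-H2A.x with Hoechst. Fluorescence quantified by high-content imaging, fitted bidirectionally versus DMSO.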
# [7] = APR_HepG2_StressKinase_24hr: Apredica 24-hour HepG2 Assay for Stress Kinase (AID 2282922); settings: HepG2 stress kinase (phospho-c-Jun) imaging, actives raise or lower the signal
# In short: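 Read-out: phospho-c-Jun immunofluorescence (Cy3 secondary) quantified by high-content imaging at 20x, nuclei defined by Hoechst 33342. Human HepG2 liver cells dosed 24 hr, 0.39–200 uM, DMSO 0.5% v/v; gain or loss of signal fitted relative to DMSO.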
# [8] = APR_HepG2_NuclearSize_72hr: Apredica 72-hour HepG2 Assay for Nuclear Size (AID 2282925); settings: high-content imaging, actives raise or lower the signal
# In short: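 Read-out: nuclear diameter from Hoechst 33342 images (ArrayScan, 20x, six fields/well), via cell-cycle image analysis. HepG2 were dosed 0.39–200 uM for 72 hr in 0.5% DMSO. Bidirectional fit relative to DMSO.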
# [9] = ATG_CRE_CIS: Attagene CIS-FACTORIAL HepG2 Assay for human cAMP Responsive Element (CRE) binding protein 3 (AID 2282926); settings: HepG2 CRE cis-reporter, Attagene multiplexed mRNA; actives raise or lower the signal
# In short: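 Induced reporter mRNA from a CRE cis element, measured in HepG2 among many multiplexed units at 24 h. Detection used RT-PCR plus capillary electrophoresis of fluorescent fragments; DMSO served as negative control.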
# [10] = biological target: CCAAT/enhancer-binding protein beta (Homo sapiens) (UniProt P17676); experiment: ATG_C_EBP_CIS: Attagene CIS-FACTORIAL HepG2 Assay for human CCAAT/Enhancer Binding Protein (C/EBP) beta (AID 2282927); settings: HepG2 Attagene cis-factorial transcription factor reporter; actives raise or lower the signal
# In short: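 HepG2 transiently transfected with multiplexed reporter units under cis-regulatory promoters reporting endogenous C/EBPb activity. After 24 h exposure, reporter mRNA assayed by RT-PCR, fluorescent labelling, HpaI digestion and capillary electrophoresis; bidirectional fitting versus DMSO.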
# [11] = ATG_CMV_CIS: Attagene CIS-FACTORIAL HepG2 Assay for human CMV (Internal Marker) (AID 2282928); settings: HepG2 CMV promoter reporter, transcription factor profiling; actives raise or lower the signal;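 note: endpoint acts as a background internal control marker rather than a target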
# In short: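 Reporter transcripts from transfected HepG2 cells are isolated after 24 h of chemical dosing, reverse-transcribed and amplified. Fragments labeled with 6-FAM are cut with HpaI and quantified by capillary electrophoresis; DMSO defines baseline.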
# [12] = ATG_DR4_LXR_CIS: Attagene CIS-FACTORIAL HepG2 Assay for human Liver X Receptor (LXR), DR4 submotif (AID 2282929); settings: HepG2 Attagene DR4 cis-reporter, mRNA transcription; actives raise or lower the signal
# In short: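 Endogenous factor activity at a DR4 cis-element is read as reporter mRNA in transiently transfected HepG2 cells. Exposure lasts 24 h; transcripts are amplified, fluorescently labelled and sized by capillary electrophoresis, with DMSO as baseline.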
# [13] = biological target: Aryl hydrocarbon receptor (Homo sapiens) (UniProt P35869); experiment: ATG_Ahr_CIS: Attagene CIS-FACTORIAL HepG2 Assay for human Aryl Hydrocarbon Receptor (Ahr) (AID 2282930); settings: HepG2 AhR cis-factorial reporter transcription; actives raise or lower the signal
# In short: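 HepG2 cells transiently transfected with cis-element-driven multiplexed reporter units; endogenous AhR activity read as reporter mRNA 24 h after dosing, via RT-PCR, 6-FAM labelling, HpaI digestion and capillary electrophoresis. Bidirectional fit relative to DMSO.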
# [14] = ATG_AP_1_CIS: Attagene CIS-FACTORIAL HepG2 Assay for human Activator Protein 1 (AP-1) (AID 2282931); settings: HepG2 Attagene cis-factorial AP-1 reporter mRNA; actives raise or lower the signal
# In short: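 Fluorescence of labelled PCR fragments separated by capillary electrophoresis gives reporter mRNA levels. HepG2 with transfected cis-regulated reporter units, 24 h exposure; DMSO serves as baseline for bidirectional curve fits.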
# [15] = ATG_AP_2_CIS: Attagene CIS-FACTORIAL HepG2 Assay for human Activator Protein 2 (AP-2) (AID 2282932); settings: HepG2 AP-2 cis-reporter, Attagene transcription factor profiling; actives raise or lower the signal
# In short: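 Liver-derived HepG2 line, cis-reporter system measuring endogenous factors; 24 h dosing; reporter mRNA detected by fluorescent RT-PCR and capillary electrophoresis.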
# [16] = ATG_BRE_CIS: Attagene CIS-FACTORIAL HepG2 Assay for human Bone Morphogenetic Protein (BMP) Response Element (BRE) (AID 2282933); settings: HepG2 BMP response element reporter, Attagene transcription factor profiling; actives raise or lower the signal
# In short: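 Gain- or loss-of-signal was derived by bidirectional fitting against DMSO controls. The signal came from reporter mRNA, measured by RT-PCR and capillary electrophoresis, in HepG2 cells transiently carrying multiple reporter units and dosed for 24 h.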
# [17] = biological target: Retinoic acid receptor alpha (Homo sapiens) (UniProt P10276); experiment: ATG_DR5_RAR_CIS: Attagene CIS-FACTORIAL HepG2 Assay for human Retinoic Acid Receptor Alpha (RARE), DR5 submotif (AID 2282934); settings: HepG2 Attagene cis-factorial RARE DR5 reporter, mRNA; actives raise or lower the signal
# In short: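 HepG2 cells transiently transfected with multiplexed reporter units; DR5 cis-element drives reporter through endogenous transcription factors. After 24 h dosing, reporter mRNA quantified by RT-PCR, fluorescent labeling, HpaI digestion and capillary electrophoresis; bidirectional fitting versus DMSO.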
# [18] = APR_HepG2_StressKinase_72hr: Apredica 72-hour HepG2 Assay for Stress Kinase (AID 2282921); settings: HepG2 stress kinase (phospho-c-Jun) imaging, actives raise or lower the signal
# In short: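 After a 72 h compound treatment spanning 0.39 to 200 uM, formaldehyde-fixed cells are labelled for phosphorylated c-Jun and nuclei, imaged by automated fluorescence microscopy, and activity is fitted in both directions relative to DMSO controls.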
# [19] = APR_HepG2_p53Act_72hr: Apredica 72-hour HepG2 Assay for p53 Activation (AID 2282923); settings: high-content imaging, actives raise or lower the signal;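 note: average cellular p53 protein immunofluorescence intensity in HepG2 cells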
# In short: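 Imaging-based endpoint: after 72 hr compound exposure (up to 200 uM, 0.5% DMSO), fixed and permeabilized monolayers were labelled with anti-p53 antibody and imaged; signal change in either direction was fitted relative to DMSO controls.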
# [20] = APR_HepG2_MitoMass_72hr: Apredica 72-hour HepG2 Assay for Mitochondrial Mass (AID 2282924); settings: high-content imaging, actives raise or lower the signal;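 note: MitoTracker Red CMXRos stain intensity per cell imaged as mitochondrial mass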
# In short: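 Read-out: MitoTracker Red fluorescence intensity from automated imaging (20x, six fields per well) in human HepG2 liver cells. Dosing ran 72 hr, 0.39–200 uM, 0.5% DMSO; bidirectional curve fitting versus DMSO baseline.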
# Chain of CCAAT/enhancer-binding protein beta (Homo sapiens) (P17676 whole entry, looked up): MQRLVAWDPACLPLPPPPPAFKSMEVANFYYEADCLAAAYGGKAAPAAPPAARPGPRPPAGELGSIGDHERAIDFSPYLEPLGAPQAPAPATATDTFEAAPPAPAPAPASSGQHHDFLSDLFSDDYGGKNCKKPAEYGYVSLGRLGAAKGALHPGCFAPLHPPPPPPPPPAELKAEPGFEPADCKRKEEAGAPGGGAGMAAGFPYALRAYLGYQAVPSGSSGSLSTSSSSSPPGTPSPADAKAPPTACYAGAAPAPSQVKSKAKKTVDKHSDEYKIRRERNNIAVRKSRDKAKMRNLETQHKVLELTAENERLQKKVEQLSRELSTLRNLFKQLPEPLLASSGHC
# Chain of Retinoic acid receptor alpha (Homo sapiens) (P10276 whole entry, looked up): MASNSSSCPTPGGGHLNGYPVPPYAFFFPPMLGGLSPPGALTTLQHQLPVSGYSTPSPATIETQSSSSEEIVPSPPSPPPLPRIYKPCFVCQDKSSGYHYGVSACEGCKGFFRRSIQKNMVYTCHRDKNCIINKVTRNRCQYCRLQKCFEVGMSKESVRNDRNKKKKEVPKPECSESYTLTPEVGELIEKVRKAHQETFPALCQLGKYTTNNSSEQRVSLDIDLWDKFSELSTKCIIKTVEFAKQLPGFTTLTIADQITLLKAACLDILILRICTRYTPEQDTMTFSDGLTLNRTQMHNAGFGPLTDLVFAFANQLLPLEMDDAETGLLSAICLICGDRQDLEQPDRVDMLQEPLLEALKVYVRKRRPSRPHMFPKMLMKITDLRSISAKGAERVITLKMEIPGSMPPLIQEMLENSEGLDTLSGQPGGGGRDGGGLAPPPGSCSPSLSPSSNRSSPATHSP
# Chain of Aryl hydrocarbon receptor (Homo sapiens) (P35869 whole entry, looked up): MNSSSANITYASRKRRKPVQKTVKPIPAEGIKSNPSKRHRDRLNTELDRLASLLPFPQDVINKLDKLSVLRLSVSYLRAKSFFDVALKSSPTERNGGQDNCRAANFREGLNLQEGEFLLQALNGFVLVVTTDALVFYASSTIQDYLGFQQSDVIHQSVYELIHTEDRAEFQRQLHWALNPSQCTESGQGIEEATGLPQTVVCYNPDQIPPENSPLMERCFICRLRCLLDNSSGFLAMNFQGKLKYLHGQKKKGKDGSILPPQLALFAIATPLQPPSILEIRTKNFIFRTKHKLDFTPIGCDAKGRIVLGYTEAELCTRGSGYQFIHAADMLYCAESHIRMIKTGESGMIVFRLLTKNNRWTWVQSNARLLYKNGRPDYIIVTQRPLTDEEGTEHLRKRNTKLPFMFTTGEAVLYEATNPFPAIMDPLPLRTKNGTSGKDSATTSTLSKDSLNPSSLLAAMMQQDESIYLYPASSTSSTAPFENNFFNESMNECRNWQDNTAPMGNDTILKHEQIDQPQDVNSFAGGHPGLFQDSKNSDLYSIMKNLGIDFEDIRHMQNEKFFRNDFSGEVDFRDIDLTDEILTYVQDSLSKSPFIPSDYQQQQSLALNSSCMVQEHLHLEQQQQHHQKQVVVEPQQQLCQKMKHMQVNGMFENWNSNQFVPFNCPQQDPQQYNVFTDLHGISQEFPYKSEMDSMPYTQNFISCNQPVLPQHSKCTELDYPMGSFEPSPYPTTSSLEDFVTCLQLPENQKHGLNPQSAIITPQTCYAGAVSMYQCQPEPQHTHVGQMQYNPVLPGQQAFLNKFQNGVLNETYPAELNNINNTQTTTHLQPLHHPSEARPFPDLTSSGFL
smiles,measurement,setting,value
CCNC(=O)NC(=O)C(C#N)=NOC,outcome,[1],inactive
same,outcome,[2],inactive
same,outcome,[3],inactive
same,outcome,[4],inactive
same,outcome,[5],inactive
same,outcome,[6],inactive
same,outcome,[7],inactive
same,outcome,[8],inactive
same,outcome,[9],inactive
same,outcome,[10],inactive
same,outcome,[11],inactive
same,outcome,[12],inactive
same,outcome,[13],inactive
same,outcome,[14],inactive
same,outcome,[15],inactive
same,outcome,[16],inactive
same,outcome,[17],inactive
COc1ccc(-c2ccccc2)cc1NNC(=O)OC(C)C,outcome,[1],inactive
same,outcome,[2],inactive
same,outcome,[3],inactive
same,outcome,[4],inactive
same,outcome,[5],inactive
same,outcome,[6],inactive
same,outcome,[18],inactive
same,outcome,[7],inactive
same,outcome,[19],inactive
same,outcome,[8],inactive
same,outcome,[9],inactive
same,outcome,[10],inactive
same,AC50,[11],13.5 µM (active)
same,outcome,[12],inactive
same,AC50,[14],14.7 µM (active)
same,outcome,[15],inactive
same,AC50,[16],2.32 µM (active)
same,outcome,[17],inactive
COP(=S)(OC)SCn1nnc2ccccc2c1=O,AC50,[1],100 µM (active)
same,outcome,[2],inactive
same,outcome,[3],inactive
same,outcome,[4],inactive
same,outcome,[5],inactive
same,outcome,[6],inactive
same,outcome,[18],inactive
same,outcome,[7],inactive
same,outcome,[19],inactive
same,outcome,[20],inactive
same,outcome,[8],inactive
same,AC50,[9],18.8 µM (active)
same,AC50,[10],6.88 µM (active)
same,outcome,[11],inactive
same,outcome,[12],inactive
same,outcome,[13],inactive
same,AC50,[14],76.6 µM (active)
same,outcome,[15],inactive
same,AC50,[16],13.3 µM (active)
same,outcome,[17],inactive
